Assay [1] can be described thus: qHTS assay to identify small molecule antagonists of the estrogen related receptor (ERR) signaling pathway from Tox21 library - cell viability counter screen (AID 1224834). Note: nearly all actives have a fitted effect of over 30% in size. Note: potency is the fitted concentration of half-maximal effect. An outline of the steps:
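Cytotoxicity of test substances is gauged in the same ERR cells used for the antagonist screen, after 17.5 h of compound treatment at 37 C, by CellTiter-Fluor fluorescence measured after 30 min.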

Assay [2] concerns the target Luciferin 4-monooxygenase (Photinus pyralis) (UniProt P08659). Briefly: qHTS assay to identify small molecule inhibitors of firefly luciferase (AID 1224835). Note: nearly all actives have a fitted effect of over 25% in size. Note: potency is the fitted concentration of half-maximal effect. In short, it runs like this:
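Biochemical qHTS: compounds run as interplate titrations against purified firefly enzyme, with D-luciferin and ATP each at its KM concentration. Light output recorded by CCD imaging.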

A short description of assay [3]: qHTS assay to identify small molecule agonists of the constitutive androstane receptor (CAR) signaling pathway - cell viability counter screen (AID 1224836). Note: nearly all actives have a fitted effect of over 45% in size. Note: potency is the fitted concentration of half-maximal effect. An outline of the steps:
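Double-stable HepG2 hepatoma cells (hCAR plus CYP2B6-2.2kb) are treated for 23 h at 37 C with test compounds in 15-point concentration series. PK11195 at 0.75 uM final is co-added. Cell viability is quantified by CellTiter-Fluor.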

The nature of assay [4]: qHTS assay to identify small molecule antagonists of the constitutive androstane receptor (CAR) signaling pathway - cell viability counter screen (AID 1224837). Note: potency is the fitted concentration of half-maximal effect; nearly all actives have a fitted effect of over 45% in size. An outline of the steps: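 Multiplexed cytotoxicity read-out for the CAR antagonist screen: double-stable HepG2-CYP2B6-hCAR cells co-treated with 50 nM CITCO (final) and compound over 15 concentrations, incubated 23 hr, then assessed by CellTiter-Fluor fluorescence.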

The nature of assay [5]: qHTS assay to identify small molecule antagonists of the estrogen related receptor signaling pathway with the pleiotropic PPARgamma coactivator (PGC) from Tox21 10K library - cell viability counter screen (AID 1224840; active = well fitted cell-killing curve with a large enough effect in the repeat runs, not every such curve was filed as active; note: nearly all actives have a fitted effect of over 40% in size; note: potency is the fitted concentration of half-maximal effect). An outline of the steps:
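Step one, plate 2,000 PGC/ERR cells per well; step two, incubate 6 h at 37 C/5% CO2; step three, pin-transfer compounds; step four, incubate 17.5 h; step five, add CellTiter-Fluor and read fluorescence after 30 min.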

Assay [6] is described as follows: qHTS assay to identify small molecule agonists of the hypoxia (HIF-1) signaling pathway (AID 1224846; active = well fitted activation curve with a large enough effect in the signal ratio in the repeat runs, not every such curve was filed as active; the % refers to the signal ratio; note: % is set by controls: 0 for no effect and ±100 for the full control effect). An outline of the steps:
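Steps: seed ME-180 HRE-bla cells (2,000/well, 0.5% dialyzed FBS); incubate 5 hrs at 37C; pin-transfer compounds or DMSO; incubate 17 hrs; add LiveBLAzer B/G substrate CCF4-AM; measure reporter activation by FRET.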

Assay [7] is described as follows: qHTS assay to identify small molecule agonists of H2AX - cell viability counter screen (AID 1224847; calls by dose curve; note: potency is the fitted concentration of half-maximal effect; nearly all actives have a fitted effect of over 30% in size). An outline of the steps: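 For this counter screen, overnight-attached CHO-K1 cells received test compounds (15 concentrations, 0.76% DMSO final); 3 hr later at 37C, CellTiter-Glo reagent was added and luminescence recorded after 30 min at room temperature.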
The nature of assay [8]: qHTS assay to identify small molecule antagonists of the estrogen related receptor (ERR) signaling pathway from Tox21 library (AID 1224848). Note: nearly all actives have a fitted effect of over 50% in size. Note: potency is the fitted concentration of half-maximal effect. In short, it runs like this:
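Luminescent reporter read-out (ONE-Glo) from NTP's ERR cell line after 18 h treatment at 37 C with DMSO-dissolved Tox21 compounds; cells pre-plated 6 h beforehand at 2,000 per well.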

The nature of assay [9]: qHTS assay to identify small molecule agonists of the estrogen related receptor (ERR) signaling pathway from Tox21 library (AID 1224849; calls by dose curve; note: % is set by controls: 0 for no effect and ±100 for the full control effect; nearly all actives have a fitted effect of over 15% in size). The settings on record: ERR reporter cell line, ONE-Glo luciferase, 18 h. An outline of the steps: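 Agonist signal is luciferase luminescence from an ERR reporter cell line treated 18 h at 37 C with DMSO-dissolved compounds, read 30 min after ONE-Glo addition at room temperature.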

Assay [10] in a line: qHTS RealTime-Glo MT Cell Viability Assay in HepG2 cells - 24 hour (AID 1224867). Note: nearly all actives have a fitted effect of over 50% in size. Note: potency is the fitted concentration of half-maximal effect. An outline of the steps: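 Viability was tracked continuously by NanoLuc luminescence from prosubstrate reduced by living HepG2 cells, at successive time points over 40 h of compound exposure. Cells with reagent were preincubated 5 h at 37 °C before compound addition.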
The nature of assay [11]: qHTS RealTime-Glo MT Cell Viability Assay in HEK293 cells - 32 hour (AID 1224868). Note: nearly all actives have a fitted effect of over 50% in size. Note: potency is the fitted concentration of half-maximal effect. An outline of the steps:
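Viability tracked continuously by luminescence as live cells reduce a prosubstrate for NanoLuc; HEK293 cells preincubated 5 h, compound-treated at 37 C, and read at 0, 8, 16, 24, 32 and 40 h.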

Assay [12] in a line: A CellTox Green Cytotoxicity Assay to monitor cytotoxicity in HEK293 cells - 0 hour (AID 1224869). Note: % is set by controls: 0 for no effect and ±100 for the full control effect; nearly all actives have a fitted effect of over 50% in size. An outline of the steps:
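Cytotoxicity was tracked continuously in HEK293 cells by a DNA-binding dye excluded from viable cells. Compounds were transferred in DMSO 5 h after seeding; fluorescence was recorded at intervals up to 40 h.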

The nature of assay [13]: qHTS RealTime-Glo MT Cell Viability Assay in HepG2 cells - 40 hour (AID 1224870). Note: nearly all actives have a fitted effect of over 50% in size. Note: potency is the fitted concentration of half-maximal effect. In short, it runs like this: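 HepG2 cells (600/well) mixed with RealTime-Glo MT reagent, settled 5 h at 37 C/5% CO2 before compound addition. Nonlytic NanoLuc luminescence from viable-cell prosubstrate reduction read repeatedly during 40 h treatment at 37 C.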
For assay [14], the target named is Thyrotropin receptor (Homo sapiens) (UniProt P16473). Put plainly: qHTS assay to identify small molecule agonists of the thyroid stimulating hormone receptor (TSHR) signaling pathway (AID 1224843; calls by dose curve; note: nearly all actives have a fitted effect of over 45% in size; note: potency is the fitted concentration of half-maximal effect; for activation: % is set by controls: 0 for no effect and ±100 for the full control effect). In short, it runs like this: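 Steps: seed 800 TSHR-HEK293 cells per well; add test compound and hold 30 min at ambient temperature; dispense cAMP-d2 then anti-cAMP cryptate; incubate 1 h at ambient; measure fluorescence intensity.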

Assay [15] concerns the target Nuclear receptor subfamily 1 group I member 3 (Homo sapiens) (UniProt Q14994). Put plainly: qHTS assay to identify small molecule antagonists of the constitutive androstane receptor (CAR) signaling pathway (AID 1224838). Note: % is set by controls: 0 for no effect and ±100 for the full control effect; nearly all actives have a fitted effect of over 40% in size. An outline of the steps:
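Compounds were titrated across 15 concentrations onto HepG2 cells double-stably expressing hCAR and a CYP2B6-2.2kb reporter, together with 50 nM CITCO (final). After 24 h at 37 C, luciferase activity was measured by luminescence.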

Assay [16] has the same target. Put plainly: qHTS assay to identify small molecule agonists of the constitutive androstane receptor (CAR) signaling pathway (AID 1224839).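 For activation: HepG2 cells stably carrying human CAR and a CYP2B6 luciferase reporter; % is set by controls: 0 for no effect and ±100 for the full control effect.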 Note: nearly all actives have a fitted effect of over 15% in size. Note: potency is the fitted concentration of half-maximal effect. An outline of the steps:
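Readout: firefly luciferase luminescence via ONE-Glo. System: HepG2 double-stable for hCAR and CYP2B6-2.2kb. Conditions: 15-point compound titration, PK11195 at 0.75 uM final, 24 h incubation.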

A short description of assay [17]: qHTS assay to identify small molecule agonists of the hypoxia (HIF-1) signaling pathway - cell viability counter screen (AID 1224844; calls by dose curve). An outline of the steps: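 Tox21 10K compounds were added to HRE-bla ME-180 cells (0.5% dialyzed FBS) and incubated 17 hrs at 37C; ATP-based CellTiter-Glo luminescence then reported cell viability in the same wells.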
Assay [18] can be described thus: qHTS assay to identify small molecule agonists of H2AX (AID 1224845; active = well fitted activation curve with a large enough effect in the signal ratio in the repeat runs, not every such curve was filed as active; the % refers to the signal ratio; note: potency is the fitted concentration of half-maximal effect). In short, it runs like this: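 Wild-type CHO-K1 cells, plated overnight, exposed 3hr at 37C to 15 concentrations (0.76% DMSO final). Lysed, then HTRF anti-pH2AX (S139) cryptate and anti-H2AX-d2 antibodies, 24 hr room temperature; 665/620 nm emission read.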
Assay [19] can be described thus: qHTS assay to identify small molecule agonists of the estrogen related receptor signaling pathway with the pleiotropic PPARgamma coactivator (PGC) from Tox21 10K library (AID 1224842). Note: % is set by controls: 0 for no effect and ±100 for the full control effect; nearly all actives have a fitted effect of over 15% in size. An outline of the steps: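 PGC/ERR reporter cell line, 2,000 cells per well, incubated 6 h at 37 C before 23 nL compound in DMSO was added. After 18 h at 37 C, One-Glo luminescence read following 30 min at room temperature.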

Assay [20] is described as follows: qHTS assay to identify small molecule antagonists of the estrogen related receptor signaling pathway with the pleiotropic PPARgamma coactivator (PGC) from Tox21 10K library (AID 1224841; call rule not given here). An outline of the steps: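 Antagonism in this quantitative HTS is taken from loss of luciferase signal in PGC/ERR cells. Cells (2,000/well) are treated with compounds in DMSO after a 6 h settling period and read by One-Glo luminescence after 18 h.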

The mark [21] stands for this setting: at 92.4 µM (top of the series) unless noted.

Values joined by “and” are separate entries in the source; they are usually repeats but may differ in a detail not shown here. Identical values can stand only once. Inconclusive results are not listed. More than one record can exist for a structure, and the calls need not agree. Active and inactive are the calls of the source. Unless noted, calls come from the whole dose curve; as a rule, active = well fitted curve in the direction sought with a large enough effect in the repeat runs; inconclusive = weak or mixed curves; inactive = no such curve, though single readings can be large; an effect the other way counts as inactive or inconclusive.

Nuclear receptor subfamily 1 group I member 3 (Homo sapiens), sequence (Q14994 whole entry, looked up): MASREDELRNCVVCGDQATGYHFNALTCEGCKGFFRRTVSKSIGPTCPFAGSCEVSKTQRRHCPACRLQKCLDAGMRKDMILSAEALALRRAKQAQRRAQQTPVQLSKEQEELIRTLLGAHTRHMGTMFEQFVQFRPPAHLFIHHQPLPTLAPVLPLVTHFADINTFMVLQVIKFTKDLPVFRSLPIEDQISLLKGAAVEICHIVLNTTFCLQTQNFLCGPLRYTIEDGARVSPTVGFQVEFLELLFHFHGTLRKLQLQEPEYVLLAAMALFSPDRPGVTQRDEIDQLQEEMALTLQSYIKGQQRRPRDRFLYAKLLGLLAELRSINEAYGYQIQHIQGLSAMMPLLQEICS
Luciferin 4-monooxygenase (Photinus pyralis), sequence (P08659 whole entry, looked up): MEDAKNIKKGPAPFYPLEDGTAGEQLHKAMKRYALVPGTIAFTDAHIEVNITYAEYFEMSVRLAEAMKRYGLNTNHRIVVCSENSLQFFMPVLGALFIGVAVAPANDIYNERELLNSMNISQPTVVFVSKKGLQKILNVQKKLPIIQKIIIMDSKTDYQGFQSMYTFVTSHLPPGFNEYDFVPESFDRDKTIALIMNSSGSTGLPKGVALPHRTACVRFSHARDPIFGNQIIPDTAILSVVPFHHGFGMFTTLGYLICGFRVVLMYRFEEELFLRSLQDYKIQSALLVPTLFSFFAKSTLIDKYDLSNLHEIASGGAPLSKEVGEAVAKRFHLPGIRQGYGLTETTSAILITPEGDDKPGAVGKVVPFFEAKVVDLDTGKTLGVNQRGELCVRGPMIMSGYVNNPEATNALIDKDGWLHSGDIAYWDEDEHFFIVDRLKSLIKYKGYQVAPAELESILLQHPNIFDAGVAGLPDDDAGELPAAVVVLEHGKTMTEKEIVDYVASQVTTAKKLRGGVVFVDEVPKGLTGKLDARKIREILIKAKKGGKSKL
Thyrotropin receptor (Homo sapiens), sequence (P16473 whole entry, looked up): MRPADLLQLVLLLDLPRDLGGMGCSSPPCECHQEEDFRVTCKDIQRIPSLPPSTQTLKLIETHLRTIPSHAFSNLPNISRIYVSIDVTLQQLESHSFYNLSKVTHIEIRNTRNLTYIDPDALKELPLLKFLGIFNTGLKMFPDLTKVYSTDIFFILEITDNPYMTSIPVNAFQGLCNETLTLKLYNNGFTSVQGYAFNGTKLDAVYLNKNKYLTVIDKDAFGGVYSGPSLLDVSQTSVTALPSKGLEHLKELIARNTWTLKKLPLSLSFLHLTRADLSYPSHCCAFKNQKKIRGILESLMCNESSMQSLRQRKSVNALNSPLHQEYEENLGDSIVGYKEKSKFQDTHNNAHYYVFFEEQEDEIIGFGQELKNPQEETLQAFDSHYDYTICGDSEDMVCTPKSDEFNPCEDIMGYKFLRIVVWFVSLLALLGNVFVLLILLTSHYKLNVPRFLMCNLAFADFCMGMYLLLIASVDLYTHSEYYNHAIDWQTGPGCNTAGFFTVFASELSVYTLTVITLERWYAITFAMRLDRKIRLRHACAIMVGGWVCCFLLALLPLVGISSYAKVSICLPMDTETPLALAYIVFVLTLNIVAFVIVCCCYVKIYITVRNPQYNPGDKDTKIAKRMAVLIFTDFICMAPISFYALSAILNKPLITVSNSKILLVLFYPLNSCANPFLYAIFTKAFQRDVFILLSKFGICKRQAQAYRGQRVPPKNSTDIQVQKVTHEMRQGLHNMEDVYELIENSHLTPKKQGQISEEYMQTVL

`COc1ccc(N)cc1N`: the Potency in [1] was 31.6 µM (active); in assay [2], 41.2 µM (active); in [3], 63.1 µM (active); in assay [4] it was 70.8 µM (active); in assay [5], 28.2 µM (active) and inactive; in assay [7], 41.4 µM (active) and 54.4 µM (active). Also, the Potency in [8] is 63.1 µM (active) and 14.7 µM (active); in assay [11] it was 45 µM (active). In [6], the compound was classed as inactive. Further, the activity change, positive = activation is -34.8% (inactive) in [9] (at 42.5 µM (top of the series)) and -69.2% (inactive) in assay [9] (at 92.4 µM (top of the series)). Further, the Potency entry in [10], in assay [12] and in assay [13] was “inactive” each time.
Consider `CCN(CC)C(=S)[S-].CCN(CC)C(=S)[S-].[Zn+2]`, for which the Potency in assay [1] is 3.41 µM (active); in assay [2], 35.3 µM (active); in [3] it was 3.04 µM (active); in assay [4], 1.36 µM (active); in assay [5], 2.41 µM (active); in [7], 50 µM (active). Also, the Potency is 13.7 µM (active) in assay [10] and 4.86 µM (active) in [11]. Also, the Potency result in assay [14] was “inactive”.
For `CCN`, the Potency result in assay [1], in [2], in assay [3], in assay [15], in [16] and in [5] was “inactive” throughout. The Potency entry in [14], in assay [17], in assay [18], in assay [10], in assay [11] and in [12] was “inactive” throughout. The Potency result in assay [13] is “inactive”. Moreover, the result in assay [6] was inactive.
As to `CCCN(CC)CC1COC2(CCC(C(C)(C)C)CC2)O1` (stereo unspecified), the Potency entry in [1], in [2], in assay [3], in assay [15], in [16] and in [5] was “inactive” in each case. Moreover, the Potency result in assay [14], in [17], in assay [18], in assay [10], in assay [11] and in assay [12] was “inactive” each time.
Regarding `CCC(C)c1cc([N+](=O)[O-])cc([N+](=O)[O-])c1OC(=O)C=C(C)C` (stereo unspecified), the Potency in assay [1] is 27.3 µM (active); in assay [3], 61.1 µM (active); in [4], 61.1 µM (active); in [5], 30.6 µM (active); in [7], 56.6 µM (active); in assay [10], 49 µM (active). Further, in assay [2], the Potency entry was “inactive”.
`O=[N+]([O-])c1cc(C(F)(F)F)c(Cl)c([N+](=O)[O-])c1Cl`: the Potency is 54.5 µM (active) in [1]; 79.6 µM (active) in assay [2]; 43.3 µM (active) in assay [3]; 27.3 µM (active) in assay [4]; 48.6 µM (active) in assay [5]; 31.8 µM (active) in assay [18]. Besides, the Potency is 27.3 µM (active) in [8], 21.9 µM (active) in assay [10], 5.49 µM (active) in [11] and 13.8 µM (active) in assay [13]. Besides, the Potency entry in assay [19] is “inactive”. For the same compound, in assay [9] (setting [21]), the activity change, positive = activation was -73.4% (inactive).
On to `BrC(Br)Br`, for which the Potency entry in assay [1], in [2], in [3], in assay [15], in assay [16] and in assay [5] was “inactive” throughout. Besides, the Potency result in assay [20], in assay [19], in assay [14], in assay [17], in assay [18] and in assay [8] was “inactive” each time. The Potency entry in assay [10], in [11], in [12] and in assay [13] was “inactive” each time. Also, the result in assay [6] was inactive. Moreover, in [9] (setting [21]), the activity change, positive = activation is 0.336% (inactive).
Regarding `CC(C)CCCCCCCOP(=O)(Oc1ccccc1)Oc1ccccc1`, the Potency entry in [1], in assay [2], in assay [3], in [15], in assay [5] and in [19] was “inactive” each time. Moreover, the Potency entry in assay [17], in assay [18], in assay [10], in assay [12] and in [13] was “inactive” each time. The Potency is 27.4 µM (active) in assay [16] and 24.5 µM (active) in assay [14]. In addition, in [6], the outcome was inactive. In addition, in assay [9] (setting [21]), the activity change, positive = activation is -16.8% (inactive).

The values above are taken from PubChem BioAssay (Tox21).
